# Screening data from PubChem BioAssay.
# Mot1-301 SUMO: blocks SUMOylation pathway, rescuing yeast Mot1-301 growth; growth rescue, % at 18.8 µM; AID 2716; 1% of 320,000 active; S. cerevisiae Mot1-301 growth rescue, ATP luminescence, 38.5C; percent above DMSO median, 100 means doubled;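 active = every valid replicate shows activation above 250% relative to neutral control wells; inactive = the rest, any valid replicate at or below 250%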;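 note: OY570 slx delta 5 strain wells were the positive control but not used for scaling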
# SKN-1 inh: inhibitors of C. elegans SKN-1. C. elegans VP596 Pgst-4::GFP/RFP ratio, acrylamide-induced, 24 h. inhibition, % at 21.8 µM. 0.49% of 360,000 active;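 active = interference check ratio from 0.5 to 1.5 plus GFP to RFP signal ratio inhibition reaching or exceeding a fixed threshold, cut at about 30% in these data, passing the limit was not always enough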
# Efflux pump mplx: inhibitors of Candida antifungal efflux pumps expressed in yeast; 0.44% of 330,000 active; AID 485275; inhibition, % at 10 µM; S. cerevisiae Candida pump triplex, Nile Red efflux;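 active = plate passing quality check with inhibition over a set limit, or well fluorescence over plate mean plus 4 SD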;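 note: Nile Red retained in pooled yeast measured as flow cytometry median fluorescence; 0% = buffer negative control and 100% = Enniatin B positive control; higher means more Nile Red kept so more efflux inhibition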
# HGIII-sPLA2 inh: Blocks human group III sPLA2 activity; QFRET BODIPY PC-A2 liposome hydrolysis, fluorescence; 0.56% of 370,000 active; inhibition, % at 12.2 µM;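 active = inhibition above mean plus 3 SD of compounds lying within the high and low control bounds, cut at about 19% in these data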;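 note: 0% = median of test compound wells and 100% = no enzyme DMSO wells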
# Target sequence (Q9NZ20 whole entry, looked up): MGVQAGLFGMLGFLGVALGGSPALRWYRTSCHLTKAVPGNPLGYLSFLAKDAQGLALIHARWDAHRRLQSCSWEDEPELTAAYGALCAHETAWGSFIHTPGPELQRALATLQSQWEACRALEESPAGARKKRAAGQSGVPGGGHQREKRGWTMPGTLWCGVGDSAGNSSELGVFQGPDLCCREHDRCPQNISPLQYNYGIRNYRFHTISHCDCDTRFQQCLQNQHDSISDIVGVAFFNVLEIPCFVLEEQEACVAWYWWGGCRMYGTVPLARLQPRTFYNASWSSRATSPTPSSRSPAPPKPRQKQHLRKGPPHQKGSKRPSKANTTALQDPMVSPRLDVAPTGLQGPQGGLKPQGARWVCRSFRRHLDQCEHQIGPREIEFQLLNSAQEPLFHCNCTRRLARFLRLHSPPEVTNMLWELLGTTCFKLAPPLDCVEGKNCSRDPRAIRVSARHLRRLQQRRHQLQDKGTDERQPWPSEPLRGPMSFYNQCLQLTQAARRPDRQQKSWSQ
# * hit, by the source's call; i = inactive; · = not tested or not shown. A selection: hits, their analogues and other compounds. The true share with any hit is near 2.2%.
SMILES,Mot1-301 SUMO,SKN-1 inh,Efflux pump mplx,HGIII-sPLA2 inh
Brc1ccc(CSc2nnc(-c3cccnc3)o2)cc1,i,43.3*,0.2,-4.8
Cc1cccc(-n2c(Cc3cc(=O)[nH]c(=O)[nH]3)nnc2SCC(=O)N2CCCCC2)c1,-10.8,7.4,0.1,-1.1
COc1ccc(N(C(=O)c2ccco2)C(C(=O)NC2CCCC2)c2ccncc2)cc1OC (centres undefined),275.2*,16.3,0.0,-4.3
CCn1c(SCC(=O)N2CCc3ccccc32)nc2c(c1=O)SC(C)C2 (centres undefined),342.8*,-29.4,0.1,·
Fc1cccc(CSc2ccc(-c3ccco3)nn2)c1,-7.9,49.4*,-0.4,-6.9
CC(C)CCNC(=O)c1cnn2c(C(F)(F)F)cc(-c3ccco3)nc12,-13.5,43.9*,0.0,4.9
Cn1nc(C(=O)Nc2ccc(S(=O)(=O)Nc3ncccn3)cc2)ccc1=O,13.6,-5.5,-0.1,2.6
CCNC(=O)OCCN1C(=O)CCC12CCC(c1ccc(Cl)cc1)CC2 (centres undefined),·,·,·,10.4
CCC1(C)Cc2c(C#N)c(N)n(-c3ccccc3)c(=S)c2CO1 (centres undefined),-3.9,3.7,-0.1,6.2
CN(C)CCCn1c(SCC(=O)N2c3ccccc3Sc3ccccc32)nc2ccccc2c1=O,10.0,0.7,0.0,-10.4
COc1ccccc1CNC(=O)CSc1ccc(-c2ccccn2)nn1,342.8*,-8.0,0.0,0.3
O=C(NC1CC1)C1CCN(C2CCN(Cc3ccccc3C(F)(F)F)CC2)CC1,312.6*,9.9,-0.1,6.9
Brc1cccc(-c2nc(-c3ccncc3)no2)c1,21.1,76.7*,0.0,1.3
C#CC1c2ccccc2CCN1CC=C (centres undefined),·,·,·,0.8
C[C@H]1CN(C(=O)OC(C)(C)C)CCN1c1ccc(N2CCS(=O)(=O)CC2)c(C#N)c1,·,·,·,9.6
COc1ccc(/C=N/NC(=O)NC23CC4CC(CC(C4)C2)C3)c(OC)c1,255.5,-9.0,0.0,-4.9
CCOC(=O)C1(Cc2ccccc2C)CCCN(C(=O)CCc2cccnc2)C1 (centres undefined),781.7*,1.5,0.1,1.8
COC(=O)c1cc2c(c3c4cc(OC)ccc4n(S(=O)(=O)c4cccc(C)c4)c13)C(=O)N(Cc1ccc(N(C)C)cc1)C2,·,·,·,6.8
O=C(Nc1ccccc1)NN1CC(=O)N(c2ccc(Cl)cc2)CC1=O,-2.1,1.0,-0.1,-0.9
CCOC(=O)CN1NC2(CCC(C)CC2)NC1=S (centres undefined),366.5,7.2,0.2,0.2
COC(=O)c1cc2sccc2n1Cc1ccc(C)cc1,1.9,37.5*,0.1,1.0
Brc1ccc(-c2nnc(-c3cccnc3)o2)cc1,8.1,48.1*,-0.1,4.5
CCCc1cc2c(OC)ccc(O)c2c(=O)n1C,·,·,·,5.3
CCNC(=O)/C(C#N)=C/c1c(N2CCN(c3ccccc3)CC2)nc2ccccn2c1=O,7.4,4.5,0.0,13.8
CCNC(=O)N1CCN(c2ccc(N3CCN(Cc4ccccc4)[C@H](C)C3)c(C)c2)[C@@H](C)C1,·,·,·,13.5
SMILES,Mot1-301 SUMO,SKN-1 inh,Efflux pump mplx,HGIII-sPLA2 inh
O=C1N/C(=C\c2nc3ccccc3s2)c2ccccc21,353.6*,·,-0.1,·
CC(=O)N(/N=C1\Sc2ccccc2C1=O)c1ccccc1,·,13.2,·,-0.4
CN1C(=O)C(c2cn(C)c3ccccc23)(c2cn(C)c3ccccc23)c2ccccc21,·,·,·,-1.3
CCOC(=O)C1=CNS(=O)(=O)NC1c1ccc(C(=O)OC)cc1 (centres undefined),·,7.1,0.1,3.6
C=CCN(CC=C)CC(O)CN(c1cc([N+](=O)[O-])ccc1OC)S(=O)(=O)c1ccccc1 (centres undefined),-7.3,38.2*,-0.1,-12.2
Cc1ccc(N2CCN(S(=O)(=O)c3ccc4oc(=O)ccc4c3)CC2)c(C)c1,-14.6,42.7*,0.3,4.6
Cc1ccc(CSCCNC(=O)CCSc2ccccc2)cc1,20.0,-1.9,-0.4,4.6
CC(C)c1ccc(C(C)NC(=O)C2CCCC2)cc1 (centres undefined),31.0,-5.7,-0.1,2.3
CCNC(=O)O[C@@H]1C=C[C@@H](C#Cc2ccc(C(C)(C)C)cc2)O[C@@H]1COC(C)=O,·,·,·,-8.1
CC(C)(C)OC(=O)NCC1CCC(C(=O)NC[C@H](CC(=O)O)c2ccc(Cl)cc2)CC1 (some centres undefined),336.5*,-8.0,0.3,-0.7
Cc1ccc(-c2nc3ccc(Cl)cn3c2Cc2ccsc2)cc1,·,34.6,·,-12.2
C[C@@H]1OC(C2CCCCC2)N(C)[C@H]2C[C@H]3c4[nH]c5cccc(-c6ccccc6)c5c4CCN3C(=O)[C@@H]12 (some centres undefined),·,·,·,-1.0
Clc1cccc(Nc2nc(-c3ccncc3)cs2)c1,274.9*,19.4,-0.2,-24.8
CC(Oc1ccc(F)cc1)C(=O)Nc1cc(S(=O)(=O)N2CCOCC2)ccc1N1CCCCC1 (centres undefined),-2.3,5.5,0.0,-17.7
COc1ccc(NC(=O)C(=O)NCC2CCCN2S(=O)(=O)c2cccs2)cc1 (centres undefined),13.4,16.3,-0.1,2.3
COc1ccc(S(=O)(=O)CCC(=O)N2CCN(c3ccc(C(C)=O)cc3)CC2)cc1,-10.8,13.1,0.1,2.8
Nc1cc(C(=O)O)c(N)c2c1C(=O)c1ccccc1C2=O,-23.4,43.2*,0.0,·
O=C(Cc1ccccc1)NNC(=S)Nc1ccc(Cl)cc1,0.3,2.3,-0.3,18.9
COc1ccc(CNC(=O)COC(=O)c2cc(-c3ccc(Cl)s3)nc3ccccc23)cc1,276.1*,-6.0,0.0,-0.7
c1cc(CNc2ccc3c(c2)OCO3)ccn1,579.6,36.9*,0.0,-4.0
COc1cc(OC)c(C(=O)O/N=C(\N)c2ccccn2)cc1OC,326.8*,0.7,0.0,-2.9
CN(c1cccnc1)c1ccc(NC(=O)Cc2c[nH]c3ccccc23)cc1-c1cccnc1F,·,·,·,-13.1
COC(=O)c1cc2c(c3c4cc(C)ccc4n(S(=O)(=O)c4ccc(OC)cc4)c13)C(=O)N(Cc1ccc(C(F)(F)F)cc1)C2,·,·,·,8.2
Cc1ccc(NC(=O)CSc2nc(N)cc(=O)[nH]2)cc1S(=O)(=O)N1CCCCCC1,-11.9,52.9*,-0.2,3.6
CN(CCCN1CCOCC1)C(=O)c1cc(COc2cccc(C(F)(F)F)c2)on1,-1.8,44.8*,0.0,-4.4
SMILES,Mot1-301 SUMO,SKN-1 inh,Efflux pump mplx,HGIII-sPLA2 inh
Oc1c(Br)cc(Br)cc1/C=N/NC(=S)N[C@H]1CC2C=CC1C2 (some centres undefined),5.8,7.7,0.0,45.3*
Cc1cc2cc(CNC(=O)Nc3ccccc3)ccc2n1C,-9.0,38.5*,-0.1,-6.7
COc1ccc(N(C(=O)CNC(=O)c2ccco2)C(C(=O)NC2CCCCC2)c2cccnc2)cc1 (centres undefined),70.1,37.5*,-0.1,0.7
CC(=O)Nc1sc(/C(C#N)=C\c2cccc(Cl)c2)nc1-c1ccc(C)cc1,-9.4,35.4*,-0.2,1.5
COc1ccccc1C1/C(=C(/O)c2ccccc2)C(=O)C(=O)N1CCO (centres undefined),-27.6,8.6,-0.1,0.4
Nc1nc2ncccc2cc1C(=O)NC1CC1,·,·,·,0.9
O=C1C=CC(=O)N1c1ccc(OC(F)F)cc1,76.0,-9.0,0.5,19.9*
c1ccc(N=NC2=NN(c3ccccc3)CS2)cc1,·,34.7,·,29.5*
